From paper PMC7862700, “An all-to-all approach to the identification of sequence-specific readers for epigenetic DNA modifications on cytosine”

These sequences were tested against T1, ELF5 (Homo sapiens, UniProt Q9UKW6-2 1-255) (assay: DAPPL (digital affinity profiling via proximity ligation, sequencing); 10 mM Tris-HCl pH 7.5, 50 mM NaCl, 1 mM DTT, 4% glycerol, room temperature, 30 min; GST-TFs on glutathione beads, 16-mer random dsDNA library, 0.1% formaldehyde crosslink after washing; high values mean tight binding). Details: protein: recombinant; tags: N-terminal GST; dsDNA, one strand shown.
T1 sequence: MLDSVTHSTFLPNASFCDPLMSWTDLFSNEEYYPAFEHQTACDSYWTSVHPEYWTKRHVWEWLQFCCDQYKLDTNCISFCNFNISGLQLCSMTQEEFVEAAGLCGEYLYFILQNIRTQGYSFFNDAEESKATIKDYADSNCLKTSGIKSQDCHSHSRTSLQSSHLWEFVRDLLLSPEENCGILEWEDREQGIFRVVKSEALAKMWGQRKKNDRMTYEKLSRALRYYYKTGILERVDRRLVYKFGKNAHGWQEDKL
Procedure, shortened: (§1)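 A tag-only sample was pooled with DNA-barcoded human transcription factors that had been expressed in yeast as GST fusions and captured on glutathione beads. The pools were incubated for 30 min at room temperature with 200 nmole of a random double-stranded 16-mer DNA library in Tris/NaCl/DTT/glycerol buffer, then washed, crosslinked with 0.1% formaldehyde, proximity-ligated (BsaI/T4 ligase, 1 h, 37 °C), PCR-amplified and sequenced on an Illumina NextSeq500. Binding signal is each hexamer's read frequency for a factor divided by its frequency for the tag-only sample.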

Row | Sequence | binding signal
1 | GTCCGG | 1.06 fold enrichment (6-mer frequency, TF over GST control)
2 | GACCGG | 1.08 fold enrichment (6-mer frequency, TF over GST control)
3 | GAAACC | 1.03 fold enrichment (6-mer frequency, TF over GST control)
4 | AACGCA | 1.04 fold enrichment (6-mer frequency, TF over GST control)
5 | ATCCGT | 1.17 fold enrichment (6-mer frequency, TF over GST control)
6 | CATAGT | 1 fold enrichment (6-mer frequency, TF over GST control)
7 | AGCGTC | 1.04 fold enrichment (6-mer frequency, TF over GST control)
8 | CCACCG | 1.02 fold enrichment (6-mer frequency, TF over GST control)
9 | CTGTAG | 1.01 fold enrichment (6-mer frequency, TF over GST control)
10 | AGTACC | 1.02 fold enrichment (6-mer frequency, TF over GST control)
11 | ATAGGG | 1.02 fold enrichment (6-mer frequency, TF over GST control)
12 | GCCGGA | 1.05 fold enrichment (6-mer frequency, TF over GST control)
13 | GGCTAT | 1.02 fold enrichment (6-mer frequency, TF over GST control)
14 | GGATAC | 1.02 fold enrichment (6-mer frequency, TF over GST control)
15 | AAACAG | 1.03 fold enrichment (6-mer frequency, TF over GST control)
16 | GGACTT | 1.24 fold enrichment (6-mer frequency, TF over GST control)
17 | AGTCCT | 1.17 fold enrichment (6-mer frequency, TF over GST control)
18 | GCCCGG | 1.05 fold enrichment (6-mer frequency, TF over GST control)
19 | CAGTTC | 1 fold enrichment (6-mer frequency, TF over GST control)

These sequences were tested against T2, ETV3 (Homo sapiens, UniProt P41162-2 1-143) in the same assay as above. Details: protein: recombinant; tags: N-terminal GST; dsDNA, one strand shown.
T2 sequence: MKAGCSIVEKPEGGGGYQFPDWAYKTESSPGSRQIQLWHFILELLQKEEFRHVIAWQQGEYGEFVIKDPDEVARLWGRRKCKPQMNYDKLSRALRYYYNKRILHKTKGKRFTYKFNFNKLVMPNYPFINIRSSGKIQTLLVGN
Procedure, shortened: as §1

Row | Sequence | binding signal
20 | GTCCGG | 1.05 fold enrichment (6-mer frequency, TF over GST control)
21 | TATGAG | 1.09 fold enrichment (6-mer frequency, TF over GST control)
22 | TGGTCG | 1 fold enrichment (6-mer frequency, TF over GST control)
23 | GACCGG | 1.09 fold enrichment (6-mer frequency, TF over GST control)
24 | GAAACC | 1.02 fold enrichment (6-mer frequency, TF over GST control)
25 | TGAAGC | 1 fold enrichment (6-mer frequency, TF over GST control)
26 | CGACGG | 1.05 fold enrichment (6-mer frequency, TF over GST control)
27 | AACGCA | 1.03 fold enrichment (6-mer frequency, TF over GST control)
28 | ATCCGT | 1.04 fold enrichment (6-mer frequency, TF over GST control)
29 | AGCGTC | 1.01 fold enrichment (6-mer frequency, TF over GST control)
30 | GTGCCT | 1.07 fold enrichment (6-mer frequency, TF over GST control)
31 | CCACCG | 1.04 fold enrichment (6-mer frequency, TF over GST control)
32 | GCCGGA | 1.1 fold enrichment (6-mer frequency, TF over GST control)
33 | GGCTAT | 1.06 fold enrichment (6-mer frequency, TF over GST control)
34 | GGATAC | 1 fold enrichment (6-mer frequency, TF over GST control)
35 | AAACAG | 1.01 fold enrichment (6-mer frequency, TF over GST control)
36 | GGACTT | 1.27 fold enrichment (6-mer frequency, TF over GST control)
37 | AGTCCT | 1.01 fold enrichment (6-mer frequency, TF over GST control)
38 | GCCCGG | 1.07 fold enrichment (6-mer frequency, TF over GST control)
39 | CAGTTC | 1.13 fold enrichment (6-mer frequency, TF over GST control)

The sequences below were run against ETV6 (Homo sapiens, UniProt P41212 1-452) in the same assay as above. Details: protein: recombinant; tags: N-terminal GST; dsDNA, one strand shown.
ETV6, sequence (P41212 whole entry): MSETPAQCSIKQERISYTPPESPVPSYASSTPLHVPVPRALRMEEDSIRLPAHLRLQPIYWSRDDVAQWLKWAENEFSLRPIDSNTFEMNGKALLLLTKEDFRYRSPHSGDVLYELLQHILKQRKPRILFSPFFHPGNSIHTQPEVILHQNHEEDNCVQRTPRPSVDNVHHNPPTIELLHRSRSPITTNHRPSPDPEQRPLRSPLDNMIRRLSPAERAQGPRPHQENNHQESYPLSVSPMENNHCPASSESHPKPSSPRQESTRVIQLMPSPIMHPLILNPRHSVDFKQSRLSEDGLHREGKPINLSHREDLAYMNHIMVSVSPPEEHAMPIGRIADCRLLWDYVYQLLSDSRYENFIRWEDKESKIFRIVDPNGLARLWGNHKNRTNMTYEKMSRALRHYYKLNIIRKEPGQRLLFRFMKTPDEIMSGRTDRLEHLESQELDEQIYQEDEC
Procedure, shortened: as §1

Row | Sequence | binding signal
40 | AACTGT | 1.04 fold enrichment (6-mer frequency, TF over GST control)
41 | GACCGG | 1.03 fold enrichment (6-mer frequency, TF over GST control)
42 | CATAGC | 1.02 fold enrichment (6-mer frequency, TF over GST control)
43 | GAAACC | 1.08 fold enrichment (6-mer frequency, TF over GST control)
44 | TGAAGC | 1.01 fold enrichment (6-mer frequency, TF over GST control)
45 | CGACGG | 1.03 fold enrichment (6-mer frequency, TF over GST control)
46 | AACGCA | 1.06 fold enrichment (6-mer frequency, TF over GST control)
47 | CGGCAA | 1.02 fold enrichment (6-mer frequency, TF over GST control)
48 | AGCGTC | 1.02 fold enrichment (6-mer frequency, TF over GST control)
49 | GTGCCT | 1.02 fold enrichment (6-mer frequency, TF over GST control)
50 | CCACCG | 1.06 fold enrichment (6-mer frequency, TF over GST control)
51 | ATAGGC | 1.04 fold enrichment (6-mer frequency, TF over GST control)
52 | GTGCCC | 1 fold enrichment (6-mer frequency, TF over GST control)
53 | AGTACC | 1.04 fold enrichment (6-mer frequency, TF over GST control)
54 | GCCGGA | 1.07 fold enrichment (6-mer frequency, TF over GST control)
55 | GGCTAT | 1.03 fold enrichment (6-mer frequency, TF over GST control)
56 | AAACAG | 1.03 fold enrichment (6-mer frequency, TF over GST control)
57 | GGACTT | 1.13 fold enrichment (6-mer frequency, TF over GST control)
58 | AGTCCT | 1.03 fold enrichment (6-mer frequency, TF over GST control)
59 | AGCGGC | 1.15 fold enrichment (6-mer frequency, TF over GST control)
